Experimental data as given in article PMC9574860, “Chemical Toolkit for PARK7: Potent, Selective, and High-Throughput” (Journal of Medicinal Chemistry, 2022).
Among all 7,900 compounds or so, about 400 (5.1%) showed an effect of 50% or more. This is one part of a sample in which strong results are shown more often than they occur.

Biological target: Parkinson's disease protein 7 (PARK7/DJ1) (human, UniProt Q99497)
Assay: primary screen, percent inhibition; read as competition with a fluorescent probe by fluorescence polarization; higher = more effect of the substance
Details: 100 µM
Procedure, shortened: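 Covalent fragments at 100 μM final were incubated 2 h with 0.2 μM PARK7, then 20 nM probe JYQ-107 added for a further 2 h. Fluorescence polarization read at 480/520 nm; relative FP loss versus reference controls gave remaining enzyme activity.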

Chain of Parkinson's disease protein 7 (PARK7/DJ1) (Q99497 whole entry, looked up): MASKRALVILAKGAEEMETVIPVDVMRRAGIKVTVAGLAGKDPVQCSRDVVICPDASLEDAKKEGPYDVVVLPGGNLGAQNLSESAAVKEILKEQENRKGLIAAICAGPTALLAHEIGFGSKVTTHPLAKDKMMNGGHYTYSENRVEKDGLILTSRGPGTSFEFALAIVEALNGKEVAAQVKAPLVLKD

SMILES | Inhibition % [%]
CC1(C)OB(c2cccc(OC(F)F)c2)OC1(C)C | 3.49
COc1cc(SC#N)ccc1O | 15.4
COc1nscc1B1OC(C)(C)C(C)(C)O1 | 20.8
CCc1ccc(NC(=O)CCl)cc1 | 99.1
CCn1ncnc1NS(=O)(=O)c1cccc(S(=O)(=O)F)c1 | 99
COc1ccc(OC)c(C(=O)CCl)c1 | 11.8
C=CC(=O)N1CC(S(=O)(=O)N2CCc3ccccc32)C1 | 3.57
NC(=O)N1CCc2cc(S(=O)(=O)F)ccc21 | 10.9
O=C(CCl)Nc1ccon1 | 14.8
CC(C)Cc1nc(C#N)c(NCc2ccncc2)o1 | 6.94
CCN(Cc1ccc(C#N)cc1F)C(=O)CCl | 16.8
COc1ccc(B2OC(C)(C)C(C)(C)O2)c(N)c1 | 56
COc1ncc(S(=O)(=O)F)cn1 | 31.2
NC(=O)C1CCCN(C(=O)CCl)C1 (stereo not shown) | 35.5
Cn1cc(S(=O)(=O)Oc2cccc(F)c2)c(=O)n(C)c1=O | 5.3
Cc1ccc(S)nc1 | 7.53
O=C(CCl)NCCc1ccc(F)cc1 | 26.6
Cn1ccnc1C(=O)CCl | 32.3
C=CCOc1ccc(Cl)c(C#N)n1 | 4.33
N#Cc1ccc(N2CCCC(N3CCCCCC3)C2)cn1 (stereo not shown) | 5.26
O=C(N[C@H]1CC[C@@H](CS(=O)(=O)F)C1)C1CCOCC1 (racemic) | 77.4
CN(CCN1C(=O)CCC1=O)Cc1nc2c(s1)CCCC2 | 9.47
CC1(C)OB(c2cncc(F)c2)OC1(C)C | 4.04

SMILES | Inhibition % [%]
COCC1CN(C(=O)c2c[nH]c(C#N)c2)CC(C)(C)O1 (stereo not shown) | 10.6
Cc1conc1NS(=O)(=O)c1cccc(S(=O)(=O)F)c1 | 99
Cc1nnc(CN(C#N)c2ccc(F)c(Cl)c2)o1 | 5.26
CCN(C(=O)CCl)C(C)c1ccc(F)cc1 (stereo not shown) | 9.9
CC(C)(C)OC(=O)N[C@@H]1CC[C@H](CS(=O)(=O)F)C1 (racemic) | 87.2
C=CC(=O)NC1CCCN(c2ncccn2)C1 (stereo not shown) | 4.88
C=CC(=O)NC1C(C)C(OC)C12CCC2 (stereo not shown) | 50
O=C(CS)Nc1ccccc1F | 81.5
Cc1cc(C#N)cc(C(=O)O)n1 | 4.24
O=C(CCl)c1ccccn1 | 102
O=C(CCl)N1c2ccccc2NC(=O)C12CCCC2 | 42.3
CC1CC(Sc2nccc(C(F)(F)F)n2)C(=O)O1 (stereo not shown) | 3.32
C=CC(=O)N[C@@H]1C=C[C@H](CO)C1 | 8.28
C=CC(=O)N1CCC2COCC2C1 (stereo not shown) | 6.41
N#Cc1cccnc1S | 11.9
CC1CC1C(=O)N1CC(CS(=O)(=O)F)C1 (stereo not shown) | 16.8
N#Cc1ccc(N2CCc3sccc3C2)cn1 | 27.1
Cl.NC1C=CS(=O)(=O)C1 (stereo not shown) | 9.63
O=S(=O)(F)c1ccccc1Br | 44.3
Cc1cc(C(=O)Cn2cnc(C#N)n2)c(C)n1C(C)C | 11.7
Cc1cccc2c(=O)[nH]c(C(Cl)=Cc3ccnn3C)nc12 | 6.42
Cc1noc(C)c1CCn1ccnc1C#N | 0.0226
O=c1[nH]c(S)nc2[nH]ncc12 | 4.43

SMILES | Inhibition % [%]
N#Cc1nnc2ccccc2c1N | 1.29
O=C(O)c1csc(C(=O)CCl)c1 | 102
O=C(CCl)Nc1ccc(Br)cc1C(=O)O | 46.1
O=C(O)c1ccnc(S)c1 | 11.8
O=C1NC(=O)C(CS(=O)(=O)F)N1 (stereo not shown) | 69.7
CCOc1ccncc1S(=O)(=O)Oc1cccc(F)c1 | 58.4
Cc1cc(C(=O)CCl)c(C)[nH]1 | 98.2
C=CC(=O)Nc1ccc2c(c1)CCC(C)(C)O2 | 6.26
Cn1ncc(C(F)(F)F)c1B1OC(C)(C)C(C)(C)O1 | 8.08
Cn1c(=O)oc2cc(C(=O)CCl)ccc21 | 0.517
O=C(CCl)N1CCOC1=O | 31.6
COc1cccc(NC(=O)CCCl)c1 | 11.2
C=CC(=O)NCC1CCN(c2ccncc2)CC1 | 15.3
Cl.O=C(CCl)N1CCN(c2cnccn2)CC1 | 55.6
Cn1ccc(NS(=O)(=O)C=Cc2ccc(Cl)cc2)n1 | 11.2
O=C(CCl)Nc1ccc2c(c1)OCCCO2 | 57.7
CS(=O)(=O)c1ccc(OCCCl)cc1 | 4.09
C=CC(=O)N1CCN(S(=O)(=O)CC)CC1 | 11.7
COc1ccc(-c2ccncc2)cc1B(O)O | 6.7
C=CC(=O)NCCc1noc(-c2ccccn2)n1 | 11
N#Cc1ncccc1OCCc1ccccc1 | 13.6
